# Measurements reported in paper PMC7862700, “An all-to-all approach to the identification of sequence-specific readers for epigenetic DNA modifications on cytosine”.
# How the values were obtained:
# Assay in all cases: DAPPL (digital affinity profiling via proximity ligation, sequencing); 10 mM Tris-HCl pH 7.5, 50 mM NaCl, 1 mM DTT, 4% glycerol, room temperature, 30 min; GST-TFs on glutathione beads, 16-mer random dsDNA library, 0.1% formaldehyde crosslink after washing; high values mean tight binding
# Conditions in all cases: protein: recombinant; tags: N-terminal GST; dsDNA, one strand shown
# FLI1 = molecular target: T1, FLI1 (Homo sapiens, UniProt Q01543 1-452)
# T1 sequence: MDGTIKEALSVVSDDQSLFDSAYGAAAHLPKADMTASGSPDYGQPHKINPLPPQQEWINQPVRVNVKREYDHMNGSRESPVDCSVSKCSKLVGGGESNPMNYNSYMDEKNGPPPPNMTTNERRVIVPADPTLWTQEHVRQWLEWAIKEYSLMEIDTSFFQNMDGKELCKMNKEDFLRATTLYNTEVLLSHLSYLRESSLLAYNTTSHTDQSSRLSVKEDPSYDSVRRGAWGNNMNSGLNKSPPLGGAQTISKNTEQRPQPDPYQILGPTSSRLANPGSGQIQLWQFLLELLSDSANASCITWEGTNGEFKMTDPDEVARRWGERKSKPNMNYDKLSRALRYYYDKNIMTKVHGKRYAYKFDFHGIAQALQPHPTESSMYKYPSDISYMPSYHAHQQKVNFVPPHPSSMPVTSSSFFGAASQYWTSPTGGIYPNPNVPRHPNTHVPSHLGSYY
# Outline: (§1)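 After expression in yeast as GST fusions, human transcription factors were bound to glutathione beads, DNA-barcoded and mixed with a tag-only sample. The pools were incubated with 200 nmole of a 16-mer random double-stranded DNA library in Tris/NaCl/DTT/glycerol buffer (30 min, room temperature), washed and crosslinked with 0.1% formaldehyde. Proximity ligation with BsaI/T4 ligase ran for 1 h at 37 °C, before PCR amplification and sequencing on an Illumina NextSeq500. Binding signal is a hexamer's read frequency for a factor divided by its frequency for the tag-only sample.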
# ELK1 = molecular target: T2, ELK1 (Homo sapiens, UniProt P19419 1-428)
# T2 sequence: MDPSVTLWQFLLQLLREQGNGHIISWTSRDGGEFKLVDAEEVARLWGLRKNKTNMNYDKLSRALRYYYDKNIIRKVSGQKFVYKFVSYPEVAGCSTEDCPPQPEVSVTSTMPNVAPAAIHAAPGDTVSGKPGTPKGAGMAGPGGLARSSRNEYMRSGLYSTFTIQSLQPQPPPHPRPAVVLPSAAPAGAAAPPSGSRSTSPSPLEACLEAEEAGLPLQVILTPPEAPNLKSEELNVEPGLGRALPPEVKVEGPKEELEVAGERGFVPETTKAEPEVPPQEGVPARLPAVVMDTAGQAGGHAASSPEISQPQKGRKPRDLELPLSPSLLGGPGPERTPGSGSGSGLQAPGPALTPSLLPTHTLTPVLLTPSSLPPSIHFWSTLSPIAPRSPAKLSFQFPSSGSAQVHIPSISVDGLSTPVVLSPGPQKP
# Outline: as §1
# ERG = molecular target: T3, ERG (Homo sapiens, UniProt P11308 1-479)
# T3 sequence: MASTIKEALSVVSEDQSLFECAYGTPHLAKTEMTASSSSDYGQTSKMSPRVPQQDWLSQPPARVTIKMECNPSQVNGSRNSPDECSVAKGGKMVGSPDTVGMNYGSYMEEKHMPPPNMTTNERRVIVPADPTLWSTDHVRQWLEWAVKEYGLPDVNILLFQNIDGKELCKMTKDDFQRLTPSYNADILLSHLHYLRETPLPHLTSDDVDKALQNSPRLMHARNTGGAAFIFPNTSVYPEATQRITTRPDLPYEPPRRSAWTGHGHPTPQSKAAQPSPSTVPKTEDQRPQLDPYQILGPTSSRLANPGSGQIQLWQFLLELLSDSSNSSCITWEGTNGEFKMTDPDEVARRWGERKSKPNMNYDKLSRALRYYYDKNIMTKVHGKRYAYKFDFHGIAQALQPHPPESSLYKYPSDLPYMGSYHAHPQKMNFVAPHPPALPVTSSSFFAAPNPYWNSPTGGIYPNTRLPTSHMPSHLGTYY
# Outline: as §1
# ELF1 = ELF1 (Homo sapiens, UniProt P32519 1-619)
# ELF1, sequence (P32519 whole entry): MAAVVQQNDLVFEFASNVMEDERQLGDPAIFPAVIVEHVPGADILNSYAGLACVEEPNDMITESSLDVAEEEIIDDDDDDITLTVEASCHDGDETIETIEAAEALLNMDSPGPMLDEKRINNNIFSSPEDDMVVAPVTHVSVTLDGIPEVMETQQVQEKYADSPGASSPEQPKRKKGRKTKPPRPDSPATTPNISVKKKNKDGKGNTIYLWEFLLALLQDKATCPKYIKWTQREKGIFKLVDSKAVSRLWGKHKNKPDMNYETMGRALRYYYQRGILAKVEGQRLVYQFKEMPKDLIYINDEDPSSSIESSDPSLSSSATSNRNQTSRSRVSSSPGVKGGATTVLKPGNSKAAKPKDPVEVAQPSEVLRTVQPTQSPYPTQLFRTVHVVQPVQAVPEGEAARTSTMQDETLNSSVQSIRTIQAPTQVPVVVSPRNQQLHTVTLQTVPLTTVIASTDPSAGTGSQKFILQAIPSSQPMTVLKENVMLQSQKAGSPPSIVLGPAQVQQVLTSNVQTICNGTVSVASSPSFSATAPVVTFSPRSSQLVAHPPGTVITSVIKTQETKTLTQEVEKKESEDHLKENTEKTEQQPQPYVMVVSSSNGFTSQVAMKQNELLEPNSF
# Outline: as §1
# EHF = molecular target: T4, EHF (Homo sapiens, UniProt Q9NZC4 1-300)
# T4 sequence: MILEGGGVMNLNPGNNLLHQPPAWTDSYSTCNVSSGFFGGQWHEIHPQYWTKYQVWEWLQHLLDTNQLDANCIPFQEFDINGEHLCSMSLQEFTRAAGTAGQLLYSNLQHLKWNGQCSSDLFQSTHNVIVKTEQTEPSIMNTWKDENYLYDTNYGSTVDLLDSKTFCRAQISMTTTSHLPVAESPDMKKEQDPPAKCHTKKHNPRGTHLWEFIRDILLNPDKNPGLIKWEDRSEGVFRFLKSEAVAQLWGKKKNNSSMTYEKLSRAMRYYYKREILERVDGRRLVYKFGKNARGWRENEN
# Outline: as §1
# ELK3 = molecular target: T5, ELK3 (Homo sapiens, UniProt P41970 1-407)
# T5 sequence: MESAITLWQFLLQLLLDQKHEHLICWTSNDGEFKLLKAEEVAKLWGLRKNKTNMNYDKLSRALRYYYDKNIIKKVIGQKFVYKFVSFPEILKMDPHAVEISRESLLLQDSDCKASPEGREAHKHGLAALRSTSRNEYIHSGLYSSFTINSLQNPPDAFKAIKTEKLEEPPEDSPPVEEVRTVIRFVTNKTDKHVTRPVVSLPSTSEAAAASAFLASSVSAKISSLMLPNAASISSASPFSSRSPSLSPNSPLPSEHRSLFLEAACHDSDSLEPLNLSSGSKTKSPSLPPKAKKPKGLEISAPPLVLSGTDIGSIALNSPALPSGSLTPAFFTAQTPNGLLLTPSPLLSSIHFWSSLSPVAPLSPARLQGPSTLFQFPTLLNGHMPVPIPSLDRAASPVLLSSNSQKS
# Outline: as §1
# FEV = molecular target: T6, FEV (Homo sapiens, UniProt Q99581 1-238)
# T6 sequence: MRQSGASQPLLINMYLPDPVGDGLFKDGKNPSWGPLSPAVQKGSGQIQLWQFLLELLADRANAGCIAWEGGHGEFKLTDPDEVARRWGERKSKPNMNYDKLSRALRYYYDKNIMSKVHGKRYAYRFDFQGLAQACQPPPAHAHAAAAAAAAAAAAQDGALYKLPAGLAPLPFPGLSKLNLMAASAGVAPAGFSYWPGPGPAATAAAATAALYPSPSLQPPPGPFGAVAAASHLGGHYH
# Outline: as §1
# ETV1 = ETV1 (Homo sapiens, UniProt P50549 1-477)
# ETV1, sequence (P50549 whole entry): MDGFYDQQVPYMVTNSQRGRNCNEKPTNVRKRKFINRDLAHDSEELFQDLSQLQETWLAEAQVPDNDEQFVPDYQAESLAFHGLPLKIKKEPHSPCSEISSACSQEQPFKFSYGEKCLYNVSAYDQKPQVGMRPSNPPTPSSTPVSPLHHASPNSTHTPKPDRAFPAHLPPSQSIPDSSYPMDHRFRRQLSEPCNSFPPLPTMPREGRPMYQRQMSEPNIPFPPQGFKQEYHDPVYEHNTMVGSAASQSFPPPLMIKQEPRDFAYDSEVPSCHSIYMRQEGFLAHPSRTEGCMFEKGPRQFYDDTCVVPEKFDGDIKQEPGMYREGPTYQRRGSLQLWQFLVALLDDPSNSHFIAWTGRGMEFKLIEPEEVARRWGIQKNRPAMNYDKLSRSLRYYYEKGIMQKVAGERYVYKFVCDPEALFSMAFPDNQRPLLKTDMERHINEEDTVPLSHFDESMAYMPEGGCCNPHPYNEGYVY
# Outline: as §1
# ERF = molecular target: T7, ERF (Homo sapiens, UniProt P50548 1-548)
# T7 sequence: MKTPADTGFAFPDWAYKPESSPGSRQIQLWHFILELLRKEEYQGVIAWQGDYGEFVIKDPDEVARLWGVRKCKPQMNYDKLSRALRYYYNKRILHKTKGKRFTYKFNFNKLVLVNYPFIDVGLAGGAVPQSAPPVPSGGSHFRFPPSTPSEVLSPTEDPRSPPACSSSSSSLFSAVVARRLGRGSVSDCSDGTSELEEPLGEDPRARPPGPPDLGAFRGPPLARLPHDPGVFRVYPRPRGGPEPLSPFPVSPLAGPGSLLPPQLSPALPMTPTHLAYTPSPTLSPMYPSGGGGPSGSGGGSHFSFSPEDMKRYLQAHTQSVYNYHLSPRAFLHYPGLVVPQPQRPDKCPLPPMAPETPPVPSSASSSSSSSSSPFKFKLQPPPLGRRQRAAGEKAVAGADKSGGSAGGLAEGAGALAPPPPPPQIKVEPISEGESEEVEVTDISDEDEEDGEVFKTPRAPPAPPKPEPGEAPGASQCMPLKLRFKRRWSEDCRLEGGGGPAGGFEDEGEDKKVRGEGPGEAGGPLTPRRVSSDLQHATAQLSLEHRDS
# Outline: as §1
# ETV3L = molecular target: T8, ETV3L (Homo sapiens, UniProt Q6ZN32 1-361)
# T8 sequence: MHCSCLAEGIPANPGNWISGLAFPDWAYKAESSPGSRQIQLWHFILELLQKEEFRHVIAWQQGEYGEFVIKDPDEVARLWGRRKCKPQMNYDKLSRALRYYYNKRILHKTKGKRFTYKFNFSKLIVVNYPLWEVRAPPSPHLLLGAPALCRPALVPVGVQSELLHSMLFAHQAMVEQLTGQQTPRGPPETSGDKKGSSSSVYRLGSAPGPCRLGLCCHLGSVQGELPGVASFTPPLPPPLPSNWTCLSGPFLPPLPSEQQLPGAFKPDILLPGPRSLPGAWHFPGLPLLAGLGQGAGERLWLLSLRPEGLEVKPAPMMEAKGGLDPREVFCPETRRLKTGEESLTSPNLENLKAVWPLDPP
# Outline: as §1
# ETS2 = molecular target: T9, ETS2 (Homo sapiens, UniProt P15036 1-469)
# T9 sequence: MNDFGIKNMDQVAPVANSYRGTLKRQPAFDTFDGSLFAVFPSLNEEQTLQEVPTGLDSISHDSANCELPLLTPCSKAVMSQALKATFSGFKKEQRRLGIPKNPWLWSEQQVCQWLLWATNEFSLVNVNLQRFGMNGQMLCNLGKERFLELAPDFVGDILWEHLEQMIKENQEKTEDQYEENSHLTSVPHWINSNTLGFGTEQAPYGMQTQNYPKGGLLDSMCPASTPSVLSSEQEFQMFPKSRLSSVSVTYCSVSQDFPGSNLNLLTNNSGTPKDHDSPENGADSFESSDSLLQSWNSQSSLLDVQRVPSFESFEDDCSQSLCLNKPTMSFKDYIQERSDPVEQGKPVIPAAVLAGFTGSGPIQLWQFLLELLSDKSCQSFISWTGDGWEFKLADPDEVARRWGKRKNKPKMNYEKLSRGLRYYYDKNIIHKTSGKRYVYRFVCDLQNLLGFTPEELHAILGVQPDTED
# Outline: as §1
# ELF5 = molecular target: T10, ELF5 (Homo sapiens, UniProt Q9UKW6-2 1-255)
# T10 sequence: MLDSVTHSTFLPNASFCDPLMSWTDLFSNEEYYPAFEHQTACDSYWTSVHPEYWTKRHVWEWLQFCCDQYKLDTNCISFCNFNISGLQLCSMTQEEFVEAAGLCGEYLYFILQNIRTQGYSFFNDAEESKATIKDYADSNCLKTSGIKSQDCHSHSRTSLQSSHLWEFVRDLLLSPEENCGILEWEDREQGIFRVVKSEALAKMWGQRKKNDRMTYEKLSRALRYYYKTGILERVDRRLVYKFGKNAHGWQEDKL
# Outline: as §1
# ETV3 = molecular target: T11, ETV3 (Homo sapiens, UniProt P41162-2 1-143)
# T11 sequence: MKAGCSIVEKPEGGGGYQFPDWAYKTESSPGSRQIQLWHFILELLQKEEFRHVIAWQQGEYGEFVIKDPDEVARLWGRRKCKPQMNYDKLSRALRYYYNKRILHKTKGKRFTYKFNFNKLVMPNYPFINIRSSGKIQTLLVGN
# Outline: as §1
# SPI1 = SPI1 (Homo sapiens, UniProt P17947 1-270)
# Outline: as §1
# ELK4 = molecular target: T12, ELK4 (Homo sapiens, UniProt P28324-2 1-405)
# T12 sequence: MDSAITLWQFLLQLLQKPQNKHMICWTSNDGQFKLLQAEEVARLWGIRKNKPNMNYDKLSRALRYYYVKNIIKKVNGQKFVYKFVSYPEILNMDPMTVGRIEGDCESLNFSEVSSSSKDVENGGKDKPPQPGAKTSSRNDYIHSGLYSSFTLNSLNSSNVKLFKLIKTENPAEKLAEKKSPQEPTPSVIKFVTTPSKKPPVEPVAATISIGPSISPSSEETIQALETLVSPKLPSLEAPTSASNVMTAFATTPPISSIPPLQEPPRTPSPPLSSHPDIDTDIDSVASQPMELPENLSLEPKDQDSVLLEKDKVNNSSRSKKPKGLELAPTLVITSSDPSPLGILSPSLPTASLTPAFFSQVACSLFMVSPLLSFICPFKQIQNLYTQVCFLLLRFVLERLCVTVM
# Outline: as §1
# ETV2 = molecular target: T13, ETV2 (Homo sapiens, UniProt O00321 1-342)
# T13 sequence: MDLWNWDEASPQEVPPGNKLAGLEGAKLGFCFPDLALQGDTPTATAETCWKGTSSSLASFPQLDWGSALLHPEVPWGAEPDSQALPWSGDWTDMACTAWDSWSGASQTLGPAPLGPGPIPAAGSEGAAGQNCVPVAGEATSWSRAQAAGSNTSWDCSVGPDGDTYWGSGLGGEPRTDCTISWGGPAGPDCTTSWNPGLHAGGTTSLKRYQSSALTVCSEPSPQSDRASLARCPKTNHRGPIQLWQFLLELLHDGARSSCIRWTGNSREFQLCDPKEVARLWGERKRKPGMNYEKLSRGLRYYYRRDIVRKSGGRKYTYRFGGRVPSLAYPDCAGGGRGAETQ
# Outline: as §1
# ETV6 = ETV6 (Homo sapiens, UniProt P41212 1-452)
# ETV6, sequence (P41212 whole entry): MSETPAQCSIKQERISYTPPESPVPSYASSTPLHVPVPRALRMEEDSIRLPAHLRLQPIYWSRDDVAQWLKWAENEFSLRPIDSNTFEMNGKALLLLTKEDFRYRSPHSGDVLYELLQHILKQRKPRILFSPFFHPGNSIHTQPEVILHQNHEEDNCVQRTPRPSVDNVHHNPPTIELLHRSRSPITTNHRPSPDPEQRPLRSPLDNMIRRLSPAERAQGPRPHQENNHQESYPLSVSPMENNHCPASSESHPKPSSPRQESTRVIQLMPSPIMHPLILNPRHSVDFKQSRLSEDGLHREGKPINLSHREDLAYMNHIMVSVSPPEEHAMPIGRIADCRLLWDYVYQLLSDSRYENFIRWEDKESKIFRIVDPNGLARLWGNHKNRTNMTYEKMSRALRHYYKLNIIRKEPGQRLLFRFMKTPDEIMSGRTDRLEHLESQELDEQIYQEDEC
# Outline: as §1
Sequence,binding signal (FLI1),binding signal (ELK1),binding signal (ERG),binding signal (ELF1),binding signal (EHF),binding signal (ELK3),binding signal (FEV),binding signal (ETV1),binding signal (ERF),binding signal (ETV3L),binding signal (ETS2),binding signal (ELF5),binding signal (ETV3),binding signal (SPI1),binding signal (ELK4),binding signal (ETV2),binding signal (ETV6)
CGCACA,"1.01 fold enrichment (6-mer frequency, TF over GST control)","1.08 fold enrichment (6-mer frequency, TF over GST control)","1.02 fold enrichment (6-mer frequency, TF over GST control)","1.05 fold enrichment (6-mer frequency, TF over GST control)","1.03 fold enrichment (6-mer frequency, TF over GST control)","1.02 fold enrichment (6-mer frequency, TF over GST control)","1.02 fold enrichment (6-mer frequency, TF over GST control)","1.01 fold enrichment (6-mer frequency, TF over GST control)","1.07 fold enrichment (6-mer frequency, TF over GST control)","1.04 fold enrichment (6-mer frequency, TF over GST control)","1.04 fold enrichment (6-mer frequency, TF over GST control)","1.04 fold enrichment (6-mer frequency, TF over GST control)","1.03 fold enrichment (6-mer frequency, TF over GST control)",,,,
GTGCGC,"1.02 fold enrichment (6-mer frequency, TF over GST control)",,,,,,,,,,,,"1.04 fold enrichment (6-mer frequency, TF over GST control)","1.02 fold enrichment (6-mer frequency, TF over GST control)","1.15 fold enrichment (6-mer frequency, TF over GST control)","1.02 fold enrichment (6-mer frequency, TF over GST control)","1.03 fold enrichment (6-mer frequency, TF over GST control)"
